Results filed as inconclusive are left out. Where a call stands in place of a potency, no number is given. Values without a mark were called inactive. The source made the active and inactive calls. Calls come from the whole dose curve; as a rule, active = well fitted inhibition curve with a large enough effect in the repeat runs; inconclusive = weak or mixed curves; inactive = no such curve, though single readings can be large or run the other way.
Each compound was assayed against Cytochrome P450 3A4 (Homo sapiens) (UniProt P08684) (assay: Cytochrome P450 Family 3 Subfamily A Member 4 (CYP3A4) small molecule antagonists: luciferase reporter qHTS assay (AID 1671201; note: nearly all actives have a fitted effect of over 50% in size)). Conditions: P450-Glo CYP3A4 enzyme, luciferin luminescence, 1 h; series mostly up to 115 µM.
Sequence of Cytochrome P450 3A4 (Homo sapiens) (P08684 whole entry, looked up): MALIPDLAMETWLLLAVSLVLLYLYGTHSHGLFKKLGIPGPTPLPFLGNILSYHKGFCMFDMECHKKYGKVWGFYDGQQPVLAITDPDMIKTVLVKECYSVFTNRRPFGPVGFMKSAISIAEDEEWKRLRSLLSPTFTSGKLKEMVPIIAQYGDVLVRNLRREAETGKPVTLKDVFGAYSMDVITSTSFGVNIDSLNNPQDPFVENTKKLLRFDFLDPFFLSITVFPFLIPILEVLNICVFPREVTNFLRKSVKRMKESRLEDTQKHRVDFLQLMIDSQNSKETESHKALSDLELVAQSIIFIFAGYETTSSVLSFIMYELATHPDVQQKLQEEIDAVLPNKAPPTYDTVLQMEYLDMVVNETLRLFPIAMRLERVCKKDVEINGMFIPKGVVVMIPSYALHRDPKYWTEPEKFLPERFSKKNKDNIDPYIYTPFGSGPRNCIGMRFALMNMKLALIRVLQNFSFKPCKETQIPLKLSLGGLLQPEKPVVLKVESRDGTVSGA
Procedure, shortened: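 Luminescent readout (RLU) proportional to CYP3A4 activity, from luciferin generated off a proluciferin substrate. Enzyme–substrate mix plus compound 10 min at room temp, NADPH regeneration 1 h, detection reagent 20 min.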
Potency is the fitted concentration of half-maximal effect.

SMILES | activity change, negative = inhibition | Potency
O=C(O)CN(CCCN(CC(=O)O)CC(=O)O)CC(=O)O | -1.42% [at 23.6 µM] | –
C1CCSC1 | – | inactive
COc1cccc(-c2ccc(/C=C\CN3CCCCCC3)cc2Cl)c1 | – | inactive
NC(=O)C1CO1 (stereo not drawn) | – | inactive
CCSCC | – | inactive
C=CC(=O)OCC(Br)CBr (stereo not drawn) | – | inactive
CCOC(=O)[C@H](O)[C@@H](O)C(=O)OCC | – | inactive
C=C(C)CCO | – | inactive
CCCCCCCCSCc1cc(C)c(O)c(CSCCCCCCCC)c1 | – | inactive
CC1CCC(C(C)(C)O)CC1 (stereo not drawn) | – | inactive
C=CC(=O)OCCOC1C2CCC1C1CC=CC12 (stereo not drawn) | -3.35% [at 23.6 µM] | –
CCN(CCC#N)c1ccc(N=Nc2ccc([N+](=O)[O-])cc2)cc1 | – | inactive
Cc1cc(F)ccc1-c1cc(N2CC[C@@H](O)[C@H]2CO)ncc1N(C)C(=O)C(C)(C)c1cc(C(F)(F)F)cc(C(F)(F)F)c1 | – | 3.12 µM (active)
C=C1C(CCl)(CCl)C2(Cl)C(Cl)C(Cl)C1(Cl)C2(Cl)Cl (stereo not drawn) | – | 0.991 µM (active)
CCN(CC)c1ccc2c(c1)Oc1cc(N(CC)CC)ccc1C21OC(=O)c2ccccc21 | – | 11 µM (active)
c1ccc2c(c1)-c1ccc3ccc4cccc5cc-2c1c3c45 | – | inactive
CCCCCCCCCCCCCCCCC(C(=O)O)C(O)(CC(=O)O)C(=O)O (stereo not drawn) | – | inactive
COc1c(Br)cc(Br)c(C)c1Br | – | inactive
Clc1cccc(Cl)n1 | – | inactive

SMILES | activity change, negative = inhibition | Potency
C=COCCCC | – | inactive
Nc1c(Br)cc([N+](=O)[O-])cc1Br | – | inactive
CC(CC(C)(C)C)CC(C)(C)CC(C)(C)C (stereo not drawn) | – | inactive
C[C@H]1O[C@@H](O[C@H]2CC[C@@]3(C)[C@H](CC[C@@H]4[C@@H]3C[C@@H](O)[C@]3(C)[C@@H](C5=CC(=O)OC5)CC[C@]43O)C2)C[C@H](O)[C@@H]1O[C@H]1C[C@H](O)[C@H](O[C@H]2C[C@H](O)[C@H](O[C@@H]3O[C@H](CO)[C@@H](O)[C@H](O)[C@H]3O)[C@@H](C)O2)[C@@H](C)O1 | – | inactive
CCCCCCCCCCCCS(=O)(=O)Cl | -1.36% [at 23.6 µM] | –
Oc1ccc(Cl)cc1C1CCCC1 | – | inactive
CC(O)(c1ccc(Cl)cc1)c1ccc(Cl)cc1 | – | inactive
CN(C[C@@H](CC[N+]12CCC(C3CCCCC3)(CC1)CC2)c1ccc(Cl)c(Cl)c1)C(=O)c1cc(C(F)(F)F)cc(C(F)(F)F)c1 | – | 2.24 µM (active)
CC(C)C(=O)C(C)C | – | inactive
Cc1cccc(C)c1C | – | inactive
Cc1c(Cl)c(=O)oc2cc(O)ccc12 | – | inactive
c1ccc(-c2ccccc2-c2ccccc2)cc1 | – | inactive
[Cl][Eu]([Cl])[Cl] | – | inactive
CC(Cc1ccc(O)c(O)c1)C(C)Cc1ccc(O)c(O)c1 (stereo not drawn) | – | 35.6 µM (active)
CCOc1ccc([N+](=O)[O-])cc1 | – | 72.1 µM (active)
O=C1c2ccccc2C(=O)c2c(Cl)cccc21 | – | inactive
O=C(c1ccccc1)c1ccc(Cl)cc1 | – | inactive
CCC(C)(C)c1ccc(CC(C)CN2C[C@@H](C)O[C@@H](C)C2)cc1 (stereo partly drawn) | – | inactive
CCc1cccc(C)c1N(C(=O)C(=O)O)C(C)COC (stereo not drawn) | – | inactive

Source: PubChem BioAssay (Tox21)
